Many of the other results were omitted from the sample, so hits are more common in it than they were.
S-ASM inh: blocks human secretory acid sphingomyelinase; P17405; placental ASM, HMU-PC fluorogenic substrate, 60 min; Potency, µM (doses to about 57.5 µM), inactives show top-dose activity change, negative = inhibition, usual class: inhibitors; 340,000 tested, 0.006% active; AID 504937; note: potency is the fitted concentration of half-maximal effect
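Steps: dispense placental human ASM, pin compound, wait 10 min at room temperature, add HMU-PC0 substrate at 9 uM final, incubate 60 min at 37 °C, add stop solution raising pH to 10, read fluorescence.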
ClpP mod: qHTS Assay for Activators of ClpP; purified B. subtilis ClpP, FRET peptide cleavage, 20 min; Potency, µM (doses to about 57.5 µM), without a hit: at the top dose activity change, negative = active; 340,000 tested, 1.9% active; active = well fitted falling curve with a large enough effect; inconclusive = small, poorly fitted or top-dose-only effect; inactive = no such curve, though single readings can be large or run the other way; note: potency is the fitted concentration of half-maximal effect; the source files actives as falling curves though it sought activators and does not explain the sign; nearly all actives have a fitted effect of over 65% in size
Target sequence (P80244 whole entry, looked up): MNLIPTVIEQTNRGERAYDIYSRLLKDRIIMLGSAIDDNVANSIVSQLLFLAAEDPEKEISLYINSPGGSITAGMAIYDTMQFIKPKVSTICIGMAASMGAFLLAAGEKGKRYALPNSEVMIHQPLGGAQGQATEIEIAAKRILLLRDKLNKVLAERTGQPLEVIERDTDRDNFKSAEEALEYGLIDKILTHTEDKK
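FRET quenching reversal measured ClpP activation: 10 microg/mL B. subtilis ClpP at pH 8 with the FRET-FV decapeptide, read at 430 nm after 320 nm excitation. The 20-min minus 0-min signal was scaled between DMSO/no-enzyme wells and ADEP (5.8 microM final).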
LDHA inh: blocks human lactate dehydrogenase A; P00338; purified LDHA, NADH/diaphorase-resazurin fluorescence; stronger effect = lower value; activity change, % (values are at about 110 or 230 µM); 480,000 tested, 0.15% active; AID 1347041; in the data active = activity change below about -30%; inconclusive = mostly about -25% to -30%;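 note: plate controls were DMSO wells for no effect and wells without enzyme for full effect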
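Resorufin fluorescence (ex540/em590), read at 0 and 20 min after diaphorase/resazurin addition, reports the NADH left after a 5 min room-temperature reaction of 2 nM human LDH5 with 0.06 mM NADH and 0.2 mM pyruvate.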
Mito fusion yeast: inhibitors of mitochondrial division or activators of mitochondrial fusion | S. cerevisiae fusion-defective mutant growth rescue, CellTiterGlo 48 h | 320,000 tested, 0.23% active | Potency, µM (doses to about 46.1 µM), for inactives: top-dose growth rescue (activation), hits mostly activators | AID 485298; note: potency is the fitted concentration of half-maximal effect; % of control where 0% means no effect; nearly all actives have a fitted effect of over 45% in size
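Luminescent cell viability in 1536-well qHTS format served as the measure of rescued growth in ts fusion-mutant S. cerevisiae cultured on non-fermentable YPEG for 48 hours at 37C.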
mIDH1 inhibitor: blocks human mutant IDH1 R132H enzyme; IDH1-R132H enzyme, NADPH consumption, diaphorase/resazurin fluorescence; O75874; AID 602179; Potency, µM (titrated, usually from 76.6 µM), for the others: top-dose activity change, negative = inhibition, usual class: inhibitors; 390,000 tested, 0.093% active; note: potency is the fitted concentration of half-maximal effect; % is set by controls: 0 for no effect and ±100 for the full control effect; nearly all actives have a fitted effect of over 65% in size
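IDH1-R132H (0.5 ug/mL dispensed) in pH 7.5 Tris buffer was preincubated 30 min with compound, then given a substrate mix of 0.016 mM NADPH and 2 mM alpha-KG for 80 min at room temperature; remaining NADPH was read by diaphorase/resazurin fluorescence.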
RGS4 inh: blocks human RGS4-accelerated GTP hydrolysis; Transcreener GDP fluorescence polarization, RGS4-accelerated GTP hydrolysis; 390,000 tested, 0.039% active; Potency, µM (highest dose often 114 µM), without a hit: top-dose activity change, negative = inhibition, most hits filed as inhibitors; P49798; AID 504845; note: potency is the fitted concentration of half-maximal effect; % is set by controls: 0 for no effect and ±100 for the full control effect; nearly all actives have a fitted effect of over 75% in size
Target sequence (P49798 whole entry, looked up): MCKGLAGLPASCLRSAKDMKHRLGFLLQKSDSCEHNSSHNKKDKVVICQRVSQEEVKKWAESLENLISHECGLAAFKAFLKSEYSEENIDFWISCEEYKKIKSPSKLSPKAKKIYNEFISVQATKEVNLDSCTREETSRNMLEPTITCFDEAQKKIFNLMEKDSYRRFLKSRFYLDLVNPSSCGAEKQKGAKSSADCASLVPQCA
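MLSMR compounds (23 nl, pin-transferred) preincubated 10 min at room temperature with a 500nM (2x) first reagent, then RGS4 at 900nM (2x) plus Transcreener GDP mix added; fluorescence polarization (620/688 nm) read before and after 90 min at 30 °C.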
IDH1 autofl: counter-screen for mutant IDH1 inhibitors: fluorescence interference | shares compounds with mIDH1 inhibitor | Resorufin detection reagent fluorescence interference, cell-free | inhibition of signal, % at 51.2 µM | 750 tested, under 10 active | AID 623980;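 note: 0% = wells with normal resorufin and full inhibition = wells lacking resorufin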
WT IDH1 inh: wild-type IDH1 (human) inhibition counterscreen; Potency, µM (doses to about 115 µM), inactives show top-dose activity change, negative = inhibition, most hits filed as inhibitors; AID 623995; WT IDH1 enzyme, NADPH diaphorase/resazurin fluorescence; shares compounds with mIDH1 inhibitor; 750 tested, 9% active;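 note: potency is the fitted concentration of half-maximal effect; 0% = full WT IDH1 enzyme control and full inhibition = no enzyme wells; nearly all actives have a fitted effect of over 55% in size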
IDH1 R132H conf: confirmation of human mutant IDH1 inhibitors | Potency, µM (series often up to 76.6 µM), for the others: at the highest dose activity change, negative = inhibition, most hits filed as inhibitors | shares compounds with mIDH1 inhibitor | 750 tested, 83% active | IDH1 R132H enzyme, NADPH diaphorase/resazurin fluorescence; note: potency is the fitted concentration of half-maximal effect; nearly all actives have a fitted effect of over 50% in size
ClpP validation: validation of B. subtilis ClpP protease hits (inhibitors); shares compounds with ClpP mod; purified B. subtilis ClpP, FRET-FV substrate cleavage, 20 min; Potency, µM (highest dose often 57.5 µM), for the others: at the top dose activity change, negative = inhibition, hits mostly inhibitors; 470 tested, 40% active; AID 743245; note: potency is the fitted concentration of half-maximal effect; % is set by controls: 0 for no effect and ±100 for the full control effect; nearly all actives have a fitted effect of over 70% in size
* marks the source's active call; other numbers are inactive results; ? = inconclusive; / = no result given; [ ] = remark or other dose. Unless noted, calls come from the whole dose curve; as a rule, active = well fitted curve in the direction sought with a large enough effect; inconclusive = small, poorly fitted or top-dose-only effect, or another doubt; inactive = no such curve, though single readings can be large; an effect the other way counts as inactive or inconclusive.

SMILES	S-ASM inh	ClpP mod	LDHA inh	Mito fusion yeast	mIDH1 inhibitor	RGS4 inh	ClpP validation	others
O=C(NCCc1ccc(Cl)cc1)c1ccc(Nc2nc3ccccc3n3nnnc23)cc1	/	119%	-3	/	-14%	-7%	22µM*
CCCCC(=O)Nc1c(C(=O)N2CCN(c3ccccc3F)CC2)oc2ccccc12	/	1.3µM*	1	/	-6%	3%	-2%
Cc1ccc(C[n+]2c(-c3ccc(C)cc3)cc(-c3ccc(C)cc3)cc2-c2ccc(C)cc2)cc1	-13%	4%	-1	-22%	40µM*	-22%	/	IDH1 autofl=0;WT IDH1 inh=12%;IDH1 R132H conf=22µM*
COC(=O)c1ccc(CBr)cc1	/	/	-2	/	/	/	/
Cc1ccccc1C(=O)Nc1cc(-c2ccc(Cl)cc2)nn1-c1ccccc1	/	145%	-6	/	-2%	14%	-29%
CCCNC(=O)c1cnn2c(C)c(Cc3c(C)cc(C)cc3C)c(C)nc12	/	10µM*	-17	/	-1%	7%	-1%
Cc1[nH]nc2c1C(c1ccc(OCC(N)=O)cc1)SCC(=O)N2 (stereo unspecified)	/	/	0	/	/	/	/
Cc1ccc(CNC(=O)c2ccc(Nc3nc4ccccc4n4nnnc34)cc2)cc1	/	130%	-4	/	-1%	24%	2.7µM*
COc1c(/C=C(\C)[N+](=O)[O-])cc2c(c1OC)OCO2	/	/	-1	/	/	/	/
Oc1cc2c(cc1CN1CCN(c3ccccc3F)CC1)OCO2	5%[11.5 µM]	/	28	-3%	10%	-3%	/
CCOc1ccccc1Oc1coc2cc(OC(=O)N(C)C)ccc2c1=O	4%	1%	-2	8%	2%	-12%	/
COc1ccc(C(CC(=O)N2CCC3(CC2)OCCO3)NS(=O)(=O)c2ccc(OC)cc2)cc1 (stereo unspecified)	6%	-1%	-8	2%	5%	-15%	/
COc1ccc(S(=O)(=O)NC(CC(=O)N2CCC3(CC2)OCCO3)c2ccco2)cc1 (stereo unspecified)	2%	2.8µM*	-12	-19%	3%	2%	-2%
N#Cc1ccc(NC(=O)CN2CCc3sccc3C2c2cccs2)cc1Cl (stereo unspecified)	/	/	10	/	/	/	/
CCOc1ccccc1Oc1coc2cc(OC(=O)c3ccco3)ccc2c1=O	66%	47%	-13	8%	?	-20%	/	IDH1 autofl=-9;WT IDH1 inh=1%;IDH1 R132H conf=28µM*
Cc1ccc(-c2cc(-c3ccc(C)cc3)[n+](-c3ccc(C(=O)O)cc3)c(-c3ccc(C)cc3)c2)cc1	12%	4%	2	-2%	5%	9%	/
COc1ccc(C2SCC(=O)Nc3c2c(C)nn3C)cc1 (stereo unspecified)	/	/	-1	/	/	/	/
